# Compounds with a hit are over-represented: about 12% of the library has one in this group of screens.
# USP17 block: blocks human USP17 ubiquitin-rhodamine cleavage; actives 6.5% (n = 47,000); A8MUK1; purified USP17, Ub-rhodamine cleavage fluorescence, 3 h; AID 1645855; inhibition, % at 50 µM
# OTUD3 inh: blocks human OTUD3 ubiquitin-rhodamine cleavage | inhibition, % at 25 µM | Q5T2D3 | actives 0.7% (n = 47,000) | purified OTUD3, Ub-rhodamine fluorescence, 2 h
# Target sequence (Q5T2D3 whole entry, looked up): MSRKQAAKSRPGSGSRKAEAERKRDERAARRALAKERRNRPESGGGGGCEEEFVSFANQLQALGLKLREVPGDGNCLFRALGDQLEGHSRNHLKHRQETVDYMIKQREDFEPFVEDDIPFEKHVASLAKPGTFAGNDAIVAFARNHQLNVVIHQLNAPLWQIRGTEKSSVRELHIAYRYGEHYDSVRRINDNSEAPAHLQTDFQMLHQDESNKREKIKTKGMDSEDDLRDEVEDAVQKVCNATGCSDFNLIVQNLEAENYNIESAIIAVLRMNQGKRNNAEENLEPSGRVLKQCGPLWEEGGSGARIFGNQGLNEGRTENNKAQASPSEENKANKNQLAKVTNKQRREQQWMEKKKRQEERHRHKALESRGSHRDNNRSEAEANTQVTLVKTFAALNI
# USP30 block: blocks human USP30 ubiquitin-rhodamine cleavage; Q70CQ3; purified USP30, Ub-rhodamine cleavage fluorescence; inhibition, % at 25 µM; actives 5.3% (n = 47,000); AID 1645860
# USP28 inh: inhibitors of human USP28 deubiquitinase; inhibition, % at 25 µM; Q96RU2; actives 3% (n = 47,000); purified USP28, Ub-rhodamine cleavage fluorescence, 30 min
# Numbers without * were called inactive; . = no result given. No stated cut-off is given here; in the data, active means inhibition above about 30%; inactive means the rest.
SMILES,USP17 block,OTUD3 inh,USP30 block,USP28 inh
O=C(CNc1ccc(F)c(Cl)c1)Nc1ccc2c(c1)OCCO2,17,6,12,64*
COCC(=O)N1CCC[C@@H]2[C@H]1C/C=C/Cc1ccccc1OCC(=O)N2C,-2,-6,-13,-2
Cc1ccc(NC(=O)Cn2cc(S(=O)(=O)N3CCOCC3)ccc2=O)cc1F,9,8,17,1
COc1cccc(CN2C(=O)C3CCCN3c3ccc(C(F)(F)F)cc32)c1 (stereo unspecified),-27,-26,-131,-24
O=C(Cc1nc2ccccc2[nH]1)NCc1ccc(F)cc1,2,1,-10,2
O=C(O)c1cccc(NC(=O)C(Sc2cccc(NC(=O)c3cccc(Cl)c3)c2)c2ccccc2)c1 (stereo unspecified),42*,3,-4,26
O=C(c1ccc(S(=O)(=O)N2CCOCC2)cc1)N1CCN(C2=NS(=O)(=O)c3ccccc32)CC1,1,0,11,4
COc1ccccc1C(=O)N(Cc1ccccc1)C(C)(C)c1ccccc1,26,18,36*,18
Cc1ccc(C(=O)OCC(=O)Nc2sccc2C(N)=O)cc1C,-20,-28,-134,-11
O=S(=O)(c1ccccc1)N1CCC2(CC1)NCCN=C2NCc1cc(F)cc(F)c1,10,16,33*,17
Cc1ccccc1NC(=O)Cn1c(N2CCOCC2)nc2cc(C)n(C)c2c1=O,36*,15,62*,10
COc1ccccc1CNC(=O)c1ccc(C)c(S(=O)(=O)N2CCOCC2)c1,-25,-14,-2,-7
NC(=O)c1cccc(NC(=O)c2cc(Cl)c3c(c2)OCO3)c1,-12,-9,-11,48*
CC(=O)N1CCc2cc(Br)cc(S(=O)(=O)Nc3cc(C)cc(C)c3)c21,47*,-13,-2,-8
Nc1c(C(=O)NCc2ccc3c(c2)OCO3)nsc1C(=O)O,-10,-9,-27,-9
NC(=O)C[C@H](NC(=O)[C@H](Cc1ccccc1)n1c(=O)[nH]c2ccccc2c1=O)C(=O)N1CCC[C@@H]1C(=O)O,-19,-8,-15,-14
Cc1cccc(N2C(=O)/C(=C\c3ccc4c(c3)OCCO4)c3ccccc3C2=O)c1,55*,-8,6,13
COc1ccc(NC(=O)CN2CCCc3ccccc32)c(OC)c1,3,3,-13,2
COc1cc2ncnc(NCc3cccs3)c2cc1OC,-8,-3,-1,5
Cc1cc2nc(C)c(C/C=C/c3ccccc3)c(=O)n2[nH]1,22,11,35*,10
CC(OC(=O)CNC(=O)c1ccc(Br)cc1)C(=O)Nc1ccc2c(c1)OCCO2 (stereo unspecified),66*,16,24,23
CC1CN(C(=O)CCC(=O)NCc2ccccc2Cl)c2ccccc2O1 (stereo unspecified),.,0,1,-3
CC1(c2ncc(CNC(=O)c3ccn[nH]3)cn2)CCCCO1 (stereo unspecified),0,0,-3,5
CCc1ccc(NC(=O)N2CC[C@@H]3CN(C)S(=O)(=O)[C@@H]3CC2)cc1,7,8,19,9
O=c1c(OC2O[C@H](CO)[C@H](O)[C@H](O)[C@H]2O)c(-c2ccc(O)cc2)oc2cc(O)cc(O)c12 (stereo partly specified),21,34*,-18,-17
SMILES,USP17 block,OTUD3 inh,USP30 block,USP28 inh
COc1cc([N+](=O)[O-])ccc1NC(=O)COC(=O)Cc1c[nH]c2ccccc12,-7,-7,-16,-10
COc1ccc([C@H]2Oc3cc(OC)cc(O)c3C(=O)[C@@H]2[C@@H]2C(=O)c3c(O)cc(O)cc3O[C@H]2c2ccc(OC)cc2)cc1,41*,11,0,9
O=C(Cc1coc2cc3c(cc12)CCC3)NC(Cc1ccccc1)c1nc2ccccc2[nH]1 (stereo unspecified),47*,-1,-8,-11
O=C(NCc1ccc(F)cc1)C1CCN(C(=O)c2cc(-c3cccnc3)n[nH]2)CC1,-5,2,0,-6
O=C(Nc1cccc(C(F)(F)F)c1)c1ccccc1Cc1ccccc1,35*,23,18,26
Cc1c(S(=O)(=O)N2CCCCC2)cc(C(=O)N2CCN(c3ccc(F)cc3)CC2)n1C,-4,-7,-4,-4
COc1ccc(-c2cc3c(=O)n(CC(=O)NCc4ccccc4)ncn3n2)cc1,25,5,43*,15
CCCCNc1nc2ccncc2n(Cc2ccccc2)c1=O,30,3,.,.
C[C@]12C(=O)N(c3ccccc3C(=O)NCCc3ccccc3F)C(=O)N1CCc1c2[nH]c2ccccc12,-15,2,30,-11
Cc1ccccc1-c1nc(-c2cccc(C(=O)N3CCCC3)c2)no1,14,5,36*,7
COc1ccc(S(=O)(=O)N2CCC(Cc3ccccc3)CC2)cc1NC(C)=O,21,10,35*,14
COc1ccc(NC(=O)CSc2nnc(-c3cc4ccccc4n3C)o2)cc1,17,14,11,9
Cc1c(C(=O)Nc2cccnc2)oc2c1C(=O)CC(C)(C)C2,-12,-4,-9,-5
Cc1cccc(CNS(=O)(=O)c2ccc(-c3cc(C(F)(F)F)on3)s2)c1,43*,14,19,10
CC(C)(C)OC(=O)N[C@@H](Cc1ccccc1)C(=O)NCC1CCC(C(=O)NCCc2c[nH]c3ccccc23)CC1 (stereo partly specified),44*,0,-12,-11
CCCn1c(=O)c2nscc2n(CC(=O)NCc2ccc(C)cc2)c1=O,43*,4,42*,18
O=C(CCn1cnc2cc(-c3noc(-c4ccccn4)n3)ccc21)N1CCCC1,17,9,16,11
Cc1nn(-c2cccc(F)c2)c2c1C(C(=O)c1ccc(Cl)s1)CC(=O)N2 (stereo unspecified),23,-10,50*,0
CC(C)CC[C@H]1O[C@@H](CC(=O)O)Cc2cc3c(c(O)c21)C(=O)c1sc(=O)n(C)c1C3=O,78*,70*,16,77*
O=C(NCc1ccc2c(c1)OCO2)c1nnc(Cc2ccc(F)cc2)o1,56*,3,22,5
Cc1[nH]c(=O)[nH]c(=O)c1S(=O)(=O)N1CCCN(Cc2ccccc2Cl)C1,-8,-1,-19,-8
Cc1ccc(Cl)cc1NC(=O)Cn1c(=O)n(CCC(=O)NC2CCCC2)c(=O)c2ccccc21,23,11,41*,15
CCCCn1cnc2c3cc(F)ccc3n(C)c2c1=O,65*,0,65*,22
CCN1C(=O)CCc2cc(NC(=O)Cc3c(F)cccc3Cl)ccc21,6,-12,-30,-5
Cc1cc(NCC2CCCO2)n2nc(-c3ccccc3)c(C)c2n1 (stereo unspecified),-15,-21,-19,-26
CC1CC(=O)Nc2ccccc2N1S(=O)(=O)c1ccc(C#N)cc1 (stereo unspecified),2,9,55*,21
COc1cccc(C(=O)Nc2cnc(-c3ccccc3)nc2)c1,4,-5,1,4
O=C(CN1C(=O)c2ccccc2S1(=O)=O)Nc1ccc2c(c1)CCC2,-16,-12,-25,4
O=C(Cc1cc(-c2ccccc2)on1)NCc1c(F)cccc1F,53*,7,23,27
COc1ccc(-c2nn(-c3ccccc3)cc2/C=C/C(=O)Nc2ccc(C(C)=O)cc2)cc1OC,55*,47*,84*,48*

# Screens: PubChem BioAssay, Buhrlage Lab, Dana-Farber Cancer Institute and Novartis Institutes for BioMedical Research (Cambridge, Mass)
